Drawing on PubChem BioAssay (EPA / NIEHS), this text covers outcome and AC50 for 28 compounds.

Records with an inconclusive call do not appear. Active and inactive are the calls of the source. How the source made its calls: active means hit-call score of the fitted dose curve at least 0.9, where 1 is the maximum; inconclusive means response in the unintended direction; inactive means score below 0.9.

Chain of Estrogen receptor beta (Homo sapiens) (Q92731 whole entry, looked up, the tested form may be a part): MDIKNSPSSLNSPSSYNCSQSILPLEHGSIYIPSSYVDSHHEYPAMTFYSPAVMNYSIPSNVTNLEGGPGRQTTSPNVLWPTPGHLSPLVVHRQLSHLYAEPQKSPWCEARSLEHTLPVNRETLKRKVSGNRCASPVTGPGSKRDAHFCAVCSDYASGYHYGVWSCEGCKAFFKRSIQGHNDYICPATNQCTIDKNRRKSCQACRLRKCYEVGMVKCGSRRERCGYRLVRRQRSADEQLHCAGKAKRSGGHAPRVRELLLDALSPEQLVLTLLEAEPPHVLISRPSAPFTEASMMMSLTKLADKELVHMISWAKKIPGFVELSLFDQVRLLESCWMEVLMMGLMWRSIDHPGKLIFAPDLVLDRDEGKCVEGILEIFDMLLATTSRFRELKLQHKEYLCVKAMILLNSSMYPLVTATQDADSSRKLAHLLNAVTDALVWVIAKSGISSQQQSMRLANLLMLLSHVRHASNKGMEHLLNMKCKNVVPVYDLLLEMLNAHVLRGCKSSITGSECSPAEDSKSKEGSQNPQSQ
Chain of PGR (gene 5241) (P06401 whole entry, looked up): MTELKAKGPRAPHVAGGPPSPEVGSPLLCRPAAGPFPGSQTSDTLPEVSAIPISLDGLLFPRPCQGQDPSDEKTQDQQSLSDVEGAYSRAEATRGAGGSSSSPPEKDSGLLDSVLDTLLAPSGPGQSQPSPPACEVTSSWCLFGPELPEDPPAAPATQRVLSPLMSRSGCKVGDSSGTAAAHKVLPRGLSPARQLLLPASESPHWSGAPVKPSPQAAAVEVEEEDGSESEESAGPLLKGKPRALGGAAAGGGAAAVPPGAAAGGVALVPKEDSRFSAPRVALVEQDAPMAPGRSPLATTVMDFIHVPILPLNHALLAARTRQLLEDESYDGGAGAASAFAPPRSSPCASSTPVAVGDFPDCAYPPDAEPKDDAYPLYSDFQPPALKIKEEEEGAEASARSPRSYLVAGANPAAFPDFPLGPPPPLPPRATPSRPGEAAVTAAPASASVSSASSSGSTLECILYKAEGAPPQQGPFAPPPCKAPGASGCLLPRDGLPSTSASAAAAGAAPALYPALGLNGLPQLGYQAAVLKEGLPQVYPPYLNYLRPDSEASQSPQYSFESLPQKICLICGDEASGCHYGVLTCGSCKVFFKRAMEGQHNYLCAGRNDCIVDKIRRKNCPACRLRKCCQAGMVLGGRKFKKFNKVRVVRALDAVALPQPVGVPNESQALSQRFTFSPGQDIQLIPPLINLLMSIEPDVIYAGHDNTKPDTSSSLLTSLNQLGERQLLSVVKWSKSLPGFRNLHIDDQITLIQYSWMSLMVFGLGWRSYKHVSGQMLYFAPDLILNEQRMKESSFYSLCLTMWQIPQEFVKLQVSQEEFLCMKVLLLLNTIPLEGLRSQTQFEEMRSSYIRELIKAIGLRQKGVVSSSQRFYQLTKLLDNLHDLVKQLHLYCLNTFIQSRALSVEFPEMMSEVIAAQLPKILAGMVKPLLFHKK
Chain of human Peroxisome Proliferator-activated Receptor alpha (PPARa), PPARA (gene 5465) (Q07869 whole entry, looked up): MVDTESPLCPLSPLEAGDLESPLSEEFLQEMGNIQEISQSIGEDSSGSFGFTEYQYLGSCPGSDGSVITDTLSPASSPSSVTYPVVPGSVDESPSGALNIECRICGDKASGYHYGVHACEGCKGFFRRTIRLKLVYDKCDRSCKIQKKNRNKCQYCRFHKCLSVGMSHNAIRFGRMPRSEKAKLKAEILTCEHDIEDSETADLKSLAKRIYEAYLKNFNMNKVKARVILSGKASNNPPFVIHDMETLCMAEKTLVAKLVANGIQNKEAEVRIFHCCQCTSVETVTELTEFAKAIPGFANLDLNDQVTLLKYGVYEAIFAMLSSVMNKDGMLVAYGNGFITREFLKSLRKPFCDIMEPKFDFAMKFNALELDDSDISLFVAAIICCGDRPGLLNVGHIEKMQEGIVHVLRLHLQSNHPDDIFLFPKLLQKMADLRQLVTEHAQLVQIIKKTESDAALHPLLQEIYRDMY

For the first experiment, the target named is Estrogen receptor (Homo sapiens) + Estrogen receptor beta (Homo sapiens) (UniProt P03372+Q92731). As to the kind of experiment: OT_ER_ERaERb_1440: Odyssey Thera (OT) 24-hour HEK293T Protein-Complementation Assay for Estrogen Receptor-alpha/-beta Homodimer (AID 2283356).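 Further: heteromer of ER alpha and ER beta binding domains; hits raise reporter fluorescence and both agonists and antagonists give an increase.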 Summed up: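 24 h exposure; HEK293T PCA cells with ERα/ERβ LBD fragments; signal rise in nuclear or whole-cell fluorescence over vehicle.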
Chain of Estrogen receptor (Homo sapiens) + Estrogen receptor beta (Homo sapiens) (P03372 whole entry, looked up, the tested form may be a part): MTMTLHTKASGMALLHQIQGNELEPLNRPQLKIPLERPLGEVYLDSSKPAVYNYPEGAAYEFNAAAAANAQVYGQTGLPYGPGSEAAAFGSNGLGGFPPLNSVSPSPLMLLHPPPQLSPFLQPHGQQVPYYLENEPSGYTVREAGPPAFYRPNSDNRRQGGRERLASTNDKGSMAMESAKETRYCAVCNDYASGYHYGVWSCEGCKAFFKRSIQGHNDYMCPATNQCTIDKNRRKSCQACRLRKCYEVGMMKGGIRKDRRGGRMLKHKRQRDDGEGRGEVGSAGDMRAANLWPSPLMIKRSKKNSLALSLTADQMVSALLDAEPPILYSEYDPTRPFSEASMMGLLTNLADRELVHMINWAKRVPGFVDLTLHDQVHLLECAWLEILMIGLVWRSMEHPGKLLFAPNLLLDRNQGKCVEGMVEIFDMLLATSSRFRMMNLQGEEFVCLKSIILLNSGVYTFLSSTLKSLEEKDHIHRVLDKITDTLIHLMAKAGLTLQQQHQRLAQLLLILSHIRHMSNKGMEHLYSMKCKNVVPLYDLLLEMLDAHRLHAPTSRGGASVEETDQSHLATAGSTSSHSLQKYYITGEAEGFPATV
Chain of Estrogen receptor (Homo sapiens) + Estrogen receptor beta (Homo sapiens) (Q92731 whole entry, looked up, the tested form may be a part): as the sequence (Q92731 whole entry, looked up, the tested form may be a part) above
Take `Cc1ccc(S(=O)(=O)NC(=O)NN2CCCCCC2)cc1`: the result was inactive.
With `CC(C)CCCCCCOC(=O)C1CCCCC1C(=O)OCCCCCCC(C)C` (centres undefined), the result was inactive.
Same read-out and setting: to `CC(C)c1nnc2ccc(-c3ocnc3-c3cc(F)ccc3F)cn12` belongs “inactive”; to `Cn1cc[nH]c1=S`, “inactive”; to `CNC(C)=O`, “inactive”.
On the same count and under the same terms, to `O=C(NO)C1(NS(=O)(=O)c2ccc(Oc3ccc(F)cc3)cc2)CCOCC1` belongs “inactive”.
Still for that read-out and setting: then `CC[C@H](C)C(=O)O[C@H]1C[C@H](O)C=C2C=C[C@H](C)[C@H](CC[C@@H](O)C[C@@H](O)CC(=O)O)[C@H]21`, with “inactive”; and `CCCCCCCCCC`, with “inactive”.
For the compound `OC[C@H]1O[C@@H]2O[C@H]3[C@H](O)[C@@H](O)[C@@H](O[C@H]4[C@H](O)[C@@H](O)[C@@H](O[C@H]5[C@H](O)[C@@H](O)[C@@H](O[C@H]6[C@H](O)[C@@H](O)[C@@H](O[C@H]7[C@H](O)[C@@H](O)[C@@H](O[C@H]1[C@H](O)[C@H]2O)O[C@@H]7CO)O[C@@H]6CO)O[C@@H]5CO)O[C@@H]4CO)O[C@@H]3CO`, the outcome was inactive.
Still for that read-out and setting: then `CCOc1ccc2[nH]cc(C(=O)NCc3ccccc3)c(=O)c2n1`, with “inactive”.
Turning to `NC(=O)NN=Cc1ccc([N+](=O)[O-])o1`, the outcome was inactive.
The same measure, in the same setting: then `OCC(CO)(CO)CO`, with “inactive”.
On the same count and under the same terms, then `CCCOc1ccc(S(=O)(=O)N2CCN(CC)CC2)cc1-c1nc2c(CC)n(Cc3ccccn3)nc2c(=O)[nH]1`, with “inactive”; and `c1ccc2c(c1)-c1cccc3c1c-2cc1ccccc13`, with “inactive”; and `CCc1cccc(CC)c1N`, with “inactive”.
In the case of `c1ccc(C(O[C@@H]2CCCN(CCc3ccc4c(c3)OCO4)C2)c2ccccc2)cc1`, the AC50 (in general, the concentration giving half of the maximal activity seen) is 62.5 µM (active).
As to `C[C@@H](Oc1ccc(CNC(=O)c2cccnc2Oc2ccc3c(c2)OCO3)c(F)c1)C(=O)O`, the result was inactive.
Consider `c1ccc2cc3ccccc3cc2c1`, for which the outcome was inactive.
On the same count and under the same terms, then `OCc1ccccc1`, with “inactive”.
For `CCCCN1C(=O)[C@@H]([C@H](O)C2CCCCC2)NC(=O)C12CCN(Cc1ccc(Oc3ccc(C(=O)O)cc3)cc1)CC2`, the outcome was inactive.
For `CCn1nc(C)c2c1C(=O)NCC(c1ccc(O)cc1)=N2`, the outcome was inactive.
For `Cc1cccc(O)c1C`, the result was inactive.
For the compound `OC(CCl)CCl`, the outcome was inactive.

A further experiment has as its target Estrogen receptor beta (Homo sapiens) (UniProt Q92731). Briefly: OT_ER_ERbERb_0480: Odyssey Thera (OT) 8-hour HEK293T Protein-Complementation Assay for Estrogen Receptor-beta/-beta Homodimer (AID 2283357).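 Further: active means signal gain over DMSO baseline.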 A digest of the protocol:
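Readout: increase in mean fluorescence intensity (nucleus for agonists; nucleus plus cytoplasm for antagonists) relative to DMSO, from a reporter-fragment complementation of human ER-beta LBD homodimer in HEK293T cells dosed 8 hours.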
On to `Cc1ccc(S(=O)(=O)NC(=O)NN2CCCCCC2)cc1`, for which the outcome was inactive.
Consider `CC(C)c1nnc2ccc(-c3ocnc3-c3cc(F)ccc3F)cn12`, for which the call was inactive.
With `Cn1cc[nH]c1=S`, the call was inactive.
Consider `CNC(C)=O`, for which the compound was called inactive.
The same measure, in the same setting: then `O=C(NO)C1(NS(=O)(=O)c2ccc(Oc3ccc(F)cc3)cc2)CCOCC1`, with “inactive”; and `CC[C@H](C)C(=O)O[C@H]1C[C@H](O)C=C2C=C[C@H](C)[C@H](CC[C@@H](O)C[C@@H](O)CC(=O)O)[C@H]21`, with “inactive”.
The same measure, in the same setting: to `CCCCCCCCCC` belongs “inactive”; to `OC[C@H]1O[C@@H]2O[C@H]3[C@H](O)[C@@H](O)[C@@H](O[C@H]4[C@H](O)[C@@H](O)[C@@H](O[C@H]5[C@H](O)[C@@H](O)[C@@H](O[C@H]6[C@H](O)[C@@H](O)[C@@H](O[C@H]7[C@H](O)[C@@H](O)[C@@H](O[C@H]1[C@H](O)[C@H]2O)O[C@@H]7CO)O[C@@H]6CO)O[C@@H]5CO)O[C@@H]4CO)O[C@@H]3CO`, “inactive”.
With `CCOc1ccc2[nH]cc(C(=O)NCc3ccccc3)c(=O)c2n1`, the call was inactive.
Regarding `OCC(CO)(CO)CO`, the compound was called inactive.
On the same count and under the same terms, then `CCCOc1ccc(S(=O)(=O)N2CCN(CC)CC2)cc1-c1nc2c(CC)n(Cc3ccccn3)nc2c(=O)[nH]1`, with “inactive”; and `c1ccc2c(c1)-c1cccc3c1c-2cc1ccccc13`, with “inactive”; and `CCc1cccc(CC)c1N`, with “inactive”.
For the compound `c1ccc(C(O[C@@H]2CCCN(CCc3ccc4c(c3)OCO4)C2)c2ccccc2)cc1`, the outcome was inactive.
On the same count and under the same terms, then `CC(C)C(=O)Nc1ccc([N+](=O)[O-])c(C(F)(F)F)c1`, with “inactive”; and `CCCc1ccccc1`, with “inactive”.
On the same count and under the same terms, then `C[C@@H](Oc1ccc(CNC(=O)c2cccnc2Oc2ccc3c(c2)OCO3)c(F)c1)C(=O)O`, with “inactive”; and `c1ccc2cc3ccccc3cc2c1`, with “inactive”; and `OCc1ccccc1`, with “inactive”.
The same measure, in the same setting: to `CCn1nc(C)c2c1C(=O)NCC(c1ccc(O)cc1)=N2` belongs “inactive”.
Take `Cc1cccc(O)c1C`: the result was inactive.
On the same count and under the same terms, to `O=C1CN(N=Cc2ccc([N+](=O)[O-])o2)C(=O)N1` belongs “inactive”.

A further experiment has as its target human Peroxisome Proliferator-activated Receptor alpha (PPARa), PPARA (gene 5465) (UniProt Q07869). As to the kind of experiment: NVS_NR_hPPARa: NovaScreen (NVS) Nuclear Receptor Binding Assay for human Peroxisome Proliferator-activated Receptor alpha (PPARa) (AID 2283359).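 Further: activity means loss of TR-FRET signal versus DMSO baseline.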 Summed up:
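Cell-free binding assay with extracted human protein, read by TR-FRET 1 h after chemical dosing. Loss of signal relative to DMSO baseline indicates binding. Primary screen used duplicate single concentration (25 uM); actives followed up in concentration series.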
Turning to `CC(C)C(=O)Nc1ccc([N+](=O)[O-])c(C(F)(F)F)c1`, the call was inactive.
In the case of `CCCCN1C(=O)[C@@H]([C@H](O)C2CCCCC2)NC(=O)C12CCN(Cc1ccc(Oc3ccc(C(=O)O)cc3)cc1)CC2`, the compound was classed as inactive.
On to `OC(CCl)CCl`, for which the concentration at half-maximal activity (AC50) is 40.2 µM (active).

A further experiment concerns the target PGR (gene 5241) (UniProt P06401). As to the kind of experiment: NVS_NR_hPR: NovaScreen (NVS) Nuclear Receptor Binding Assay for human Progestron Receptor (PR) (AID 2283360).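 Further: active means loss of bound radioligand signal versus DMSO baseline.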 Summed up:
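Radioligand competition binding on receptor extracted from T47D cells, read by scintillation counting 18 h after dosing. Loss of signal versus DMSO; primary screen in duplicate at 25 uM, actives followed in concentration series.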
Turning to `C[C@]12C=CC(=O)C=C1CC[C@H]1[C@@H]3C[C@@H](O)[C@](O)(C(=O)CO)[C@@]3(C)C[C@H](O)[C@@]12F`, the outcome was inactive.
Same read-out and setting: to `Cn1cc[nH]c1=S` belongs “inactive”.
Regarding `O=C(NO)C1(NS(=O)(=O)c2ccc(Oc3ccc(F)cc3)cc2)CCOCC1`, the AC50 is 6.3 µM (active).
As for `CCCCCCCCCC`, the call was inactive.
Turning to `CCCOc1ccc(S(=O)(=O)N2CCN(CC)CC2)cc1-c1nc2c(CC)n(Cc3ccccn3)nc2c(=O)[nH]1`, the result was inactive.
Same read-out and setting: to `CCc1cccc(CC)c1N` belongs “inactive”; to `c1ccc(C(O[C@@H]2CCCN(CCc3ccc4c(c3)OCO4)C2)c2ccccc2)cc1`, “inactive”.
Same read-out and setting: to `CCCc1ccccc1` belongs “inactive”.
As to `C[C@@H](Oc1ccc(CNC(=O)c2cccnc2Oc2ccc3c(c2)OCO3)c(F)c1)C(=O)O`, the call was inactive.
As for `OCc1ccccc1`, the compound was classed as inactive.
On the same count and under the same terms, then `O=S(=O)(O)c1ccc(N=Nc2c(O)ccc3cc(S(=O)(=O)O)ccc23)cc1`, with “inactive”.
